Each molecule was assayed on HCC1569 (assay: H1.0 immunofluorescence intensity relative to DMSO (% of DMSO); higher = stronger H1.0 induction, active = 140 or more). Details: concentration: 10 µM; 24 h.
Procedure, shortened: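 Cell number or H1.0 nuclear intensity appears as percent of the plate control, based on the median of replicates. Measurements came from HCC1569 and TDF cells exposed in triplicate to compounds at 10 µM for 24 h at 37 °C, then imaged in six fields per well at ×10. Positional effects were smoothed out of HCC1569 values.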
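Further: TDF is a line of transformed human dermal fibroblasts of mesenchymal origin.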

H1.0 immunofluorescence intensity, inactive:
O=C1NCN(c2ccccc2)C12CCN(CCCC(c1ccc(F)cc1)c1ccc(F)cc1)CC2 [Fluspirilene] 126
CC(C)Cn1cnc2c(N)nc3ccccc3c21 [Imiquimod] 108
Cl.Cl.O=S(=O)(NCCNCC=Cc1ccc(Br)cc1)c1cccc2cnccc12 [H-89, Dihydrochloride] 129
CC1=NN(c2ccccc2)C(=O)C1 97.6
COc1cc(C(=O)OC2CC(C)=CCCC(C)=CC(O)C2C(C)C)ccc1O (stereo not given) [Tschimganidin] 86.8
